Consider 153 variants from a collection of fitness landscapes (doi:10.1126/science.1257360).

The labels stand for the following.
B1: PhoQ; a variant is named by its letters at X, in order, P23837 (parent)
chain: MKKLLRLFFPLSLRVRFLLATAAVVLVLSLAYGMVALIGYSVSFDKTTFRLLRGESNLFYTLAKWENNKLHVELPENIDKQSPTMTLIYDENGQLLWAQRDVPWLMKMIQPDWLKSNGFHEIEADVNDTSLLLSGDHSIQQQLQEVREDDDDAEMTHSVAVNVYPATSRMPKLTIVVVDTIPVELKSSYMVWSWFIYVLSANLLLVIPLLWVAAWWSLRPIEALAKEVRELEEHNRELLNPATTRELTSLVRNLNRLLKSERERYDKYRTTLTDLTHSLKTPLXXLQXXLRSLRSEKMSVSDAEPVMLEQISRISQQIGYYLHRASMRGGTLLSRELHPVAPLLDNLTSALNKVYQRKGVNISLDISPEISFVGEQNDFVEVMGNVLDNACKYCLEFVEISARQTDEHLYIVVEDDGPGIPLSKREVIFDRGQRVDTLRPGQGVGLAVAREITEQYEGKIVAGESMLGGARMEVIFGRQHSAPKDE

The full ranking holds about 140,000 sequences; the median of “enrichment ratio after two sorts for PhoP signalling” is about 0, and the highest 2% start at about 11. Many of the other results were omitted from the sample, so the highest values are more common in it than they were.

Variants of B1 are the subject of the test. As to the kind of experiment: enrichment ratio after two sorts for PhoP signalling (ratio (wild type AVST 3.29)); higher = more functional. The conditions noted are these: with PhoP (E. coli).
On to EFRW, for which the enrichment ratio was no more than 0.25. Under YYAI stands no more than 0.25; under AISP, no more than 0.25.

SFQS: the enrichment ratio was no more than 0.25. Turning to NRHR, the enrichment ratio is no more than 0.25. Consider MSNW, for which the enrichment ratio was no more than 0.25.

For the variant PCTN, the enrichment ratio was no more than 0.25.

Regarding TDQW, the enrichment ratio was no more than 0.25.

For LVST, the enrichment ratio was no more than 0.25. In the case of RVEC, the enrichment ratio was no more than 0.25. Consider CSTF, for which the enrichment ratio worked out at 15.8.

With ASHF, the enrichment ratio was no more than 0.25.

On to ATTF, for which the enrichment ratio came out at 18.8. As to CITF, the enrichment ratio was no more than 0.25. In the case of LTTF, the enrichment ratio was no more than 0.25. The result for AVTF reads 11.4; that for ADTF, no more than 0.25.

With AVHF, the enrichment ratio was no more than 0.25. The result for CTTF reads no more than 0.25; that for ASTF, 11.8. In the case of AHTF, the enrichment ratio was no more than 0.25.

Turning to YTTF, the enrichment ratio was no more than 0.25.

On to QRGI, for which the enrichment ratio was no more than 0.25. In the case of VSMY, the enrichment ratio was no more than 0.25. For the variant YGPL, the enrichment ratio was no more than 0.25. In the case of AGVR, the enrichment ratio is no more than 0.25. Consider TLEC, for which the enrichment ratio is no more than 0.25. On to VESY, for which the enrichment ratio is no more than 0.25. The result for YITC reads no more than 0.25. As for QKNA, the enrichment ratio is no more than 0.25. Regarding AITF, the enrichment ratio was 15. The result for AKTF reads 2.43; that for KSTF, no more than 0.25. In the case of IPNS, the enrichment ratio was no more than 0.25. Under WFEY stands no more than 0.25; under AYPG, no more than 0.25. As to KDLN, the enrichment ratio was no more than 0.25. Under TDLA stands 14.

In the case of TDTH, the enrichment ratio came to 8.19. In the case of LTLS, the enrichment ratio was no more than 0.25.

TDLT: the enrichment ratio stood at 7.28. Consider TDLN, for which the enrichment ratio stood at 14.9. Turning to TDYI, the enrichment ratio is no more than 0.25. For the variant TDLS, the enrichment ratio was 18.

Regarding LTLN, the enrichment ratio was no more than 0.25. Consider CDLS, for which the enrichment ratio is no more than 0.25. Take TDTI: the enrichment ratio was 14.6.

Regarding TDTK, the enrichment ratio is no more than 0.25. Regarding VMTR, the enrichment ratio is no more than 0.25. On to STQS, for which the enrichment ratio is no more than 0.25. KTAN: the enrichment ratio is no more than 0.25.

Turning to DFLN, the enrichment ratio is no more than 0.25.

Consider NTCK, for which the enrichment ratio is no more than 0.25.

Consider QLKF, for which the enrichment ratio was no more than 0.25. As to TGQG, the enrichment ratio was determined as 15.7. PFQG: the enrichment ratio is no more than 0.25. TFQG: the enrichment ratio was 12.3. Regarding PVQG, the enrichment ratio was no more than 0.25. Turning to KAQG, the enrichment ratio is no more than 0.25.

NVQG: the enrichment ratio is no more than 0.25. Turning to TVQG, the enrichment ratio is 14.6. Under RGQG stands no more than 0.25. Turning to GGQG, the enrichment ratio is no more than 0.25.

Consider NFQG, for which the enrichment ratio is no more than 0.25.

With TLQG, the enrichment ratio came to 11.8. Regarding PLQG, the enrichment ratio was no more than 0.25. With VFKH, the enrichment ratio is no more than 0.25. As to NHHA, the enrichment ratio is no more than 0.25. The result for ILFN reads no more than 0.25; that for FTCA, no more than 0.25; that for STNQ, 1.23. On to FWKT, for which the enrichment ratio is no more than 0.25. On to LMTM, for which the enrichment ratio is no more than 0.25.

For the variant EMQG, the enrichment ratio is no more than 0.25. On to HAQG, for which the enrichment ratio was no more than 0.25.

With TMQG, the enrichment ratio amounted to 11.9. Under TITY stands no more than 0.25; under SFAT, no more than 0.25; under SNWM, no more than 0.25.

Take NQAM: the enrichment ratio is no more than 0.25. As to SNCK, the enrichment ratio came out at 0.609. Consider ITAM, for which the enrichment ratio was found to be 0.308. Regarding SLAT, the enrichment ratio is no more than 0.25. On to SNAM, for which the enrichment ratio is 13.5. For the variant FQAM, the enrichment ratio was no more than 0.25. As to TTAM, the enrichment ratio is 17.5. Take TQAM: the enrichment ratio was determined as 25.5. Turning to GTAM, the enrichment ratio is no more than 0.25. Consider SQAT, for which the enrichment ratio worked out at 12.5.

Turning to EQWF, the enrichment ratio is no more than 0.25.

Regarding TQKS, the enrichment ratio was no more than 0.25. As for TDDA, the enrichment ratio was no more than 0.25.

With HGKC, the enrichment ratio was no more than 0.25. With ILFG, the enrichment ratio is no more than 0.25. With SPAM, the enrichment ratio is no more than 0.25. With WQAM, the enrichment ratio is no more than 0.25.

SERM: the enrichment ratio was no more than 0.25. The result for STAM reads 12.1; that for YTAM, no more than 0.25; that for SEAM, 15.9. For the variant SQAM, the enrichment ratio was determined as 21.4. As to SFAM, the enrichment ratio is no more than 0.25. Regarding RSGP, the enrichment ratio was no more than 0.25.

On to ILCM, for which the enrichment ratio is no more than 0.25. Under CSYF stands no more than 0.25. For the variant EGPL, the enrichment ratio was no more than 0.25. With STKG, the enrichment ratio is no more than 0.25. The result for TAEP reads 0.518.

Regarding VSNR, the enrichment ratio was no more than 0.25. Regarding TGCN, the enrichment ratio worked out at 42.2. Regarding AKLN, the enrichment ratio was determined as 14. The result for STLN reads 14.8; that for AILN, 4.12. Consider RGCN, for which the enrichment ratio was no more than 0.25. On to KYLN, for which the enrichment ratio is no more than 0.25. In the case of TTLN, the enrichment ratio was 23.9.

Consider YTLN, for which the enrichment ratio worked out at 8.58. As to SPLN, the enrichment ratio is no more than 0.25. On to ITLN, for which the enrichment ratio is 1.49. Regarding GGCN, the enrichment ratio turned out to be 0.54.

For the variant TKLN, the enrichment ratio was 8.35. AGQV: the enrichment ratio was no more than 0.25. Under QSKK stands no more than 0.25; under HWTI, no more than 0.25.

QAFH: the enrichment ratio is 9.93. Consider QFDR, for which the enrichment ratio was no more than 0.25. For QGQP, the enrichment ratio was no more than 0.25. Consider LKDC, for which the enrichment ratio was no more than 0.25. As for PWTA, the enrichment ratio was no more than 0.25. For LSFA, the enrichment ratio was no more than 0.25. Under YDML stands no more than 0.25. For the variant TVCN, the enrichment ratio is 26.1.

Consider SPCN, for which the enrichment ratio was no more than 0.25. With NVCN, the enrichment ratio is no more than 0.25. As to ATQN, the enrichment ratio was no more than 0.25.

As for AICN, the enrichment ratio was 18.7.

Take AWCN: the enrichment ratio is no more than 0.25. On to NICN, for which the enrichment ratio was no more than 0.25. With AHCN, the enrichment ratio is no more than 0.25. For the variant RICN, the enrichment ratio is no more than 0.25. On to ADCN, for which the enrichment ratio stood at 11.5.

On to ATLN, for which the enrichment ratio came to 17.9. The result for ATCN reads 3.42; that for CTFI, 9.39. With DTFW, the enrichment ratio was no more than 0.25. For the variant LRFL, the enrichment ratio was no more than 0.25. For IIPK, the enrichment ratio was no more than 0.25.

With EKLK, the enrichment ratio is no more than 0.25. In the case of QVPD, the enrichment ratio was no more than 0.25.

For ENFI, the enrichment ratio was no more than 0.25. Under QKFY stands no more than 0.25; under VRCN, no more than 0.25.

For SGCN, the enrichment ratio came out at 11.5.
